LASV entry inh: blocks Lassa virus binding to or entry into cells | Potency, µM (doses to about 37.9 µM), for inactives: at the top dose activity change, negative = inhibition, most hits filed as inhibitors | actives 1.2% (n = 300,000) | Lassa virus pseudotype entry inhibition, cell reporter | AID 540256; calls by dose curve; tested in HEK293 cells; note: potency is the fitted concentration of half-maximal effect; nearly all actives have a fitted effect of over 50% in size
HCMV inh: blocks human cytomegalovirus replication. activity change, negative = inhibition, % at 57.5 µM. actives 4.5% (n = 410,000). HFF cells, HCMV-luciferase reporter, 72 h; hits give low values; in the data active = activity change below about -60%; inconclusive = no clear call, values can overlap the other calls; inactive = above about -39%
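Human foreskin fibroblasts infected with luciferase-reporter HCMV at MOI 1 PFU/cell, compounds at two doses. Luciferase measured 72 h post infection; normalized to buffer-only basal and Salinomycin (10uM) controls.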
VACV Venus inh: inhibitors of vaccinia virus (Venus reporter); actives 0.46% (n = 330,000); Vaccinia virus Venus reporter expression, fluorescence; Potency, µM (highest dose often 36.5 µM), for inactives: top-dose activity change, negative = inhibition, hits mostly inhibitors; calls by dose curve; tested in A549 cells; note: potency is the fitted concentration of half-maximal effect; nearly all actives have a fitted effect of over 30% in size
HCV inh: HCV inhibition; Huh7.5.1 HCVcc-Cre infection, luciferase reporter, 44 h; Potency, µM (doses to about 41.8 µM), without a hit: top-dose activity change, negative = inhibition, most hits filed as inhibitors; actives 3.4% (n = 340,000); active = well fitted inhibition curve with a large enough effect; inconclusive = small, poorly fitted or top-dose-only effect, or another doubt; inactive = no such curve, though single readings can be large or run the other way; note: potency is the fitted concentration of half-maximal effect
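Luciferase read-out (15 sec integration) after a 15 min room-temperature substrate step quantifies HCVcc-Cre infection. Cells, 1,000 per well, had compound added 4 h post-plating, then virus at ~0.5 moi, and were cultured 44 h.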
VACV mCherry inh: inhibitors of vaccinia virus infection (mCherry reporter signal); Vaccinia virus mCherry reporter infection, fluorescence; Potency, µM (titrated, usually from 36.5 µM), without a hit: at the highest dose activity change, negative = inhibition, hits mostly inhibitors; actives 0.63% (n = 310,000); calls by dose curve; tested in A549 cells; note: potency is the fitted concentration of half-maximal effect; nearly all actives have a fitted effect of over 35% in size
Marburg entry inh: inhibitors of Marburg virus binding or cell entry. Marburg virus pseudotyped entry inhibition, cell reporter. Potency, µM (highest dose often 37.8 µM), inactives show at the highest dose activity change, negative = inhibition, hits mostly inhibitors. actives 1.8% (n = 300,000). AID 540276; calls by dose curve; tested in HEK293 cells; note: potency is the fitted concentration of half-maximal effect
The depositor's hits bear a star; i = inactive; ? = inconclusive; . = not tested or not shown; ! = not confirmed by another sample; [ ] = another dose, or the depositor's remark. Only some compounds are listed: those with a hit (about 7.8% of all), similar ones and a draw of the others. % is set by controls: 0 for no effect and ±100 for the full control effect.

SMILES | LASV entry inh | HCMV inh | VACV Venus inh | HCV inh | VACV mCherry inh | Marburg entry inh
O=C(Oc1ccc2ccccc2c1Br)N1CCCCCC1 | 3.26µM* | -82.1* | . | -3.5% | . | 1.16µM*
COc1ccc2c(c1)c1nnc(SCC(=O)N3C(C)CCCC3C)nc1n2C (stereo unspecified) | 4.8% | -36.5 | . | 8.91µM* | . | ?
COC(=O)c1cn(C(=O)c2ccc(C)c(C)c2)c2ccccc12 | ? | ? | -28.6% | -12.8% | ? | 3.0%
COc1ccccc1CCNC(=O)C(=O)NCC(c1cccs1)S(=O)(=O)c1cccs1 (stereo unspecified) | -36.9%[46.1 µM] | -22.0 | -17.3% | . | -22.9% | .
COc1ccc(CNc2cc(C)nc3ccc(OC)cc23)cc1 | . | -13.6 | -10.5% | 14.1µM* | -23.0% | ?
CCn1c(C)nc2cc(C(=O)N/N=C/c3ccc(O)c(O)c3O)ccc21 | -9.6% | -7.7 | 0.9% | -14.1% | -11.7% | ?
CCOC(=O)c1c(C)oc2ccc(N(C(=O)Oc3ccccc3)S(=O)(=O)c3ccccc3)cc12 | -20.8%[46.1 µM] | -4.8 | -17.4% | . | ? | .
Cc1cccc(C)c1NC(=O)CCSCCc1ccccn1 | 20.0%[46.1 µM] | 10.3 | -5.8% | . | -6.9% | .
COCC(C)n1c(C)cc(C(=O)COc2ccc(S(=O)(=O)N3CCOCC3)cc2Cl)c1C (stereo unspecified) | ? | 39.8 | -13.5% | 14.1µM* | -15.7% | ?
CNC(=O)Oc1ccc(-c2cn3cc(Cl)ccc3n2)cc1 | 7.31µM* | ? | -10.4% | ? | -6.5% | 8.2µM*
C=CCn1c2ccccc2c2nnc(SCC(=O)Nc3cc(C)on3)nc21 | -17.1% | 0.6 | -27.2% | ? | . | 13.7%
COc1ccc(CNC(=O)Cn2c(=O)nc(-c3ccccc3)c3cc(Cl)ccc32)cc1OC | ? | 9.0 | -22.4% | . | -6.2% | .
CCCOc1ccc(-c2cnc(N)s2)cc1 | ? | 97.8 | 5.01µM* | ? | 4.47µM* | ?
c1ccc2c(CN3CCOCC3)c[nH]c2c1 | . | 19.1 | . | 4.2% | . | .
CC(=O)N1/C(=C/c2ccc(N(C)C)cc2)C(=O)c2ccccc21 | ? | 6.8 | -13.7% | 24.6% | -6.3% | 12.6µM*
COC(=O)c1ccccc1NC(=O)C1CCN(S(=O)(=O)c2cc(C)ccc2OC)CC1 | -16.1% | ? | -29.2% | -7.3% | . | ?
Cc1ccc(-c2c(C(=O)N3CCN(c4cccc(C)c4C)CC3)oc(=O)c3ccccc23)cc1 | ? | -33.4 | -10.9% | . | -19.9% | ?
CCCN1CNc2c(c(=O)[nH]c(=S)n2CCc2ccccn2)C1 | . | . | -5.7% | . | -11.7% | .
CCOc1ccccc1Nc1cc(C)c2cccc(C)c2n1 | -10.8%[46.1 µM] | 37.2 | -13.1% | 7.94µM* | -11.1% | ?
CC(C)(C)c1ccc(-c2nc(NCc3cccnc3)c3ccccc3n2)cc1 | ? | -72.0* | -16.8% | 11.2µM* | -15.4% | ?
Cc1ccc(CCNC(=O)c2c[nH]c3ccc(S(=O)(=O)Nc4cccc(C(F)(F)F)c4)cc3c2=O)cc1 | -33.8%[46.1 µM] | ? | -9.5% | . | -7.6% | .
O=C(c1ccco1)N1CCN(C(=O)C2CCCc3c2[nH]c2ccc(Cl)cc32)CC1 (stereo unspecified) | 4.47µM* | -37.9 | -16.1% | ? | ? | 2.82µM*
CCOC(=O)C1CCCN(C(=O)c2ccc3c(c2)N(Cc2cccc(Cl)c2)C(=O)c2ccccc2S3(=O)=O)C1 (stereo unspecified) | ? | -63.5* | -2.9% | . | 2.5% | .
COc1ccccc1Cc1nc2ccccc2nc1SCC(=O)Nc1ccccc1C(F)(F)F | 29.5%[46.1 µM] | -37.5 | -17.3% | . | -3.1% | .
COc1ccccc1CCNc1ncnc2sc(C(=O)N3CCCN(C=O)CC3)c(C)c12 | . | . | -6.3% | . | -12.8% | .
SMILES | LASV entry inh | HCMV inh | VACV Venus inh | HCV inh | VACV mCherry inh | Marburg entry inh
NNC(=O)c1ccc(CSc2cccc3cccnc23)cc1 | 19.2% | -1.4 | -13.2% | 5.4% | -5.0% | 2.1%[46.1 µM]
COc1cc(OC)c(/C=C/c2nc3ccccc3o2)c(OC)c1 | . | . | -10.3% | . | -12.1% | .
Cc1ccc(CNC(=O)COCc2cc(-c3ccc4c(c3)OCO4)on2)cc1 | ? | -25.2 | -9.7% | . | -10.4% | .
Cc1ccc2c(CN3CCN(S(=O)(=O)c4ccc5c(c4)OCCO5)CC3)cc(=O)oc2c1C | ? | -77.9* | 0.1% | 12.6µM* | -10.5% | ?
COCCNC(=O)Cn1c(-c2cccs2)cc2cc(Cl)ccc21 | -1.5%[46.1 µM] | -3.9 | -16.1% | . | -12.2% | .
CCN(CC(=O)Nc1cc(Cl)ccc1C)C(=O)C1CCN(c2ncnc3sc(C)c(C)c23)CC1 | . | 0.0 | ? | . | 11.2µM* | .
COc1ccc(CCNC(=O)c2ccc(CNS(=O)(=O)c3cc(C)ccc3C)cc2)cc1OC | ? | ? | ? | ? | . | 10µM*
CCCc1nc2cc(C)c(Br)c(C)n2c1Cc1ccccc1OC | . | -24.4 | -2.1% | . | 0.7% | .
C/C(=N\NC(=S)NC(C)C)c1ccccc1OC(F)F | ? | -113.5* | -13.3% | 14.1µM* | -12.5% | -7.5%[46.1 µM]
CCOc1ccc(-c2nc(N)ncc2Oc2ccc(OC)cc2)c(O)c1 | -23.8% | -19.9 | -19.2% | 14.1µM* | ? | -27.6%
CCOC(=O)N1CCN(c2c(NCCN(C)Cc3ccccc3)c(=O)c2=O)CC1 | . | 26.2 | -9.1% | 4.9% | i | .
O=CNC1CCCc2c1[nH]c1ccc(Cl)cc21 (stereo unspecified) | ? | ? | -1.6% | 7.08µM* | -14.9% | ?
Cc1cc(C)n2c(SCC(=O)N3CCN(S(=O)(=O)c4ccc(Cl)cc4)CC3)nnc2n1 | -11.5% | -73.2* | -14.6% | 1.3% | -14.4% | 14.4%[46.1 µM]
C(=N\n1c2ccccc2c2ccccc21)/c1ccccc1 | -3.9% | 18.6 | -7.3% | ? | i | 12.4%
CCC1CCCCN1CCCNC(=O)c1sc2nc(C)cc(C)c2c1-n1cccc1 (stereo unspecified) | 16.6%[46.1 µM] | -14.9 | -12.4% | . | i | 19.6%[46.1 µM]
COc1cccc(/C=N/NC(=O)N/N=C/c2cccc(OC)c2O)c1O | ? | -13.0 | -18.7% | 10.1% | -12.7% | 4.47µM*
COc1ccc(-n2cc(CNCC3CC(=O)N(C4CC4)C3)c(-c3ccccc3Cl)n2)cc1 (stereo unspecified) | ? | 2.7 | -14.3% | -6.2% | -13.4% | 11.2µM*
Cc1oc2cc3oc(=O)c(CCC(=O)NCCCN4CCOCC4)c(C)c3cc2c1C | . | 0.7 | -6.1% | 1.58µM* | -11.1% | .
O=C1C2CCCCN2C(=O)N1CCCN1CCN(c2ccc(F)cc2)CC1 (stereo unspecified) | 4.3%[46.1 µM] | -0.2 | -17.5% | -28.4% | i | -6.7%[46.1 µM]
Cc1ccc(Cc2c(-c3ccc(F)cc3)nc3c(C)cc(Br)cn23)cc1 | . | . | -14.7% | . | 11.8% | .

Compound activity from PubChem BioAssay.
